Experimental findings from PubChem BioAssay (EPA / NIEHS) are described below.

For orientation: AC50 means the concentration at which the activity in the assay is half-maximal.

Some structures have more than one record in an assay (separate samples or runs), and their calls can disagree. Calls of active or inactive are those of the source. Rule for the calls: active = hit-call score of the fitted dose curve at least 0.9, where 1 is the maximum; inactive = score below 0.9.

Bile acid receptor (Homo sapiens), sequence (Q96RI1 whole entry, looked up): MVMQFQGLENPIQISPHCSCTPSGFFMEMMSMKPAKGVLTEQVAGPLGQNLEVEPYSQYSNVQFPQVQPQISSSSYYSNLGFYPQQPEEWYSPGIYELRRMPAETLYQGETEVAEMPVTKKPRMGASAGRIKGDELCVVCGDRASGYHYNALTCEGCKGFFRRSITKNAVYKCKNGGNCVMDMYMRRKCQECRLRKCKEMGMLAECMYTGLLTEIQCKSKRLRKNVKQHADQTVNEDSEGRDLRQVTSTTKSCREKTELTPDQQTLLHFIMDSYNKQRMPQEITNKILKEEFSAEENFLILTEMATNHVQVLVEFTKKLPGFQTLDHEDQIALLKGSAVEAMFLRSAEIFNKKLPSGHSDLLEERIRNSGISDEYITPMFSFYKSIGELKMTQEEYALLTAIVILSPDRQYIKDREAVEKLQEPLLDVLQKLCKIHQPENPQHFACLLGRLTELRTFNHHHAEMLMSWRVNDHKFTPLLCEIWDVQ

The experiment addresses Bile acid receptor (Homo sapiens) (UniProt Q96RI1). Description: ATG_IR1_CIS: Attagene CIS-FACTORIAL HepG2 Assay for human Nuclear Receptor Subfamily 1 Group H Member 4 (NR1H4), IR1 submotif (AID 2282946). The conditions noted are these: IR1 reporter transcription, actives raise or lower the signal. The protocol:
ATG_CIS is a cell-based, multiplexed-readout assay that uses HepG2, a human liver cell line, with measurements taken at 24 hours after chemical dosing in a 24-well plate.ATG_IR1_CIS is one of 52 assay component(s) measured or calculated from the ATG_CIS assay. It is designed to make measurements of mRNA induction, a form of inducible reporter, as detected with fluorescence intensity signals by Reverse transcription polymerase chain reaction (RT-PCR) and Capillary electrophoresis technology.Data from the assay component ATG_IR1_CIS was analyzed into 1 assay endpoint. This assay endpoint, ATG_IR1_CIS, was analyzed with bidirectional fitting relative to DMSO as the negative control and baseline of activity. Using a type of inducible reporter, measures of mRNA for gain or loss-of-signal activity can be used to understand the reporter gene at the transcription factor-level as they relate to the gene NR1H4. Furthermore, this assay endpoint can be referred to as a primary readout, because this assay has produced multiple assay endpoints where this one serves a reporter gene function. To generalize the intended target to other relatable targets, this assay endpoint is annotated to the nuclear receptor intended target family, where the subfamily is non-steroidal.
Human liver HepG2 cells are transiently transfected with multiple reporter transcription units (MRTUs) in 6-well plates using FuGene 6 reagent (Roche; 3 ml FuGene/1 mg DNA). The MRTU constructs are regulated by a cis-regulating element (promoter). […] A major difference between the CIS and TRANS system is that in CIS activities of endogenous TFs are measured, whereas the TRANS assay evaluates changes in activities of exogenous, chimeric NR-Gal4 proteins. […] At the end of 24 hour incubation, total RNA was isolated using TriZol reagent (Invitrogen). The isolated RNA is then reverse-transcribed using oligo(dT) primer and Mo-MLV reverse transcriptase (Invitrogen) with DNAse I (Ambion) treatment for 30 min. The one-tenth of the produced cDNA was amplified by PCR using Taq DNA polymerase (Invitrogen) and two reporter sequence-specific primers. The PCR products were fluorescently labeled by primer extension with 6-arboxyfluorescein (6-FAM) 5'-labeled reporter sequence-specific primer (2 min at 95 C, 20 s at 68 C and 10 min at 72 C) and these products were digested with 5U of HpaI (New England Biolabs) for 2h at 37 C. The fragments were purified using Qiaquick PCR columns (Qiagen), analyzed on an ABI 3130xL genetic analyzer (Applied Biosystems) with peak positions identified by using a set of X-rhodamine (ROX)-labeled MapMarker1000 molecular weight standards (BioVentures). The raw capillary electrophoresis data was processed using Attagraph software (Attagene).
For the compound `O=C(O)c1ccc2c(c1)nc(C(=O)NC1CCN(C3CC3)CC1)n2Cc1cc(-c2ccc(Cl)s2)on1`, the result was inactive.

Regarding `c1ccc2cc3ccccc3cc2c1`, the result was inactive.

Turning to `CCOc1ccc2[nH]cc(C(=O)NCc3ccccc3)c(=O)c2n1`, the outcome was inactive.

Turning to `Cn1c(=O)c2[nH]cnc2n(C)c1=O`, the compound was called inactive.

As for `O=C(O)[C@H](O)[C@@H](O)C(=O)O`, the result was inactive.

For `CCCOc1ccc(S(=O)(=O)N2CCN(CC)CC2)cc1-c1nc2c(CC)n(Cc3ccccn3)nc2c(=O)[nH]1`, the AC50 is 100 µM (active).

On to `COc1cc2c(c(OC)c1OC)-c1ccc(OC)c(=O)cc1[C@@H](NC(C)=O)CC2`, for which the AC50 was 0.0925 µM (active).

Consider `Cc1nccn1-c1ccc(Sc2cccc(C3(C(N)=O)CCOCC3)c2)cc1`, for which the AC50 is 1.01 µM (active).

`OC[C@H]1O[C@@](CO)(O[C@H]2O[C@H](CO)[C@@H](O)[C@H](O)[C@H]2O)[C@@H](O)[C@@H]1O`: the result was inactive.

In the case of `C[C@@H](Oc1ccc(CNC(=O)c2cccnc2Oc2ccc3c(c2)OCO3)c(F)c1)C(=O)O`, the compound was classed as inactive.

Turning to `NC(=O)N(O)[C@@H]1COc2cc(OCc3ccccc3)ccc21`, the result was inactive.

As to `CCN(CC)C(=S)SSC(=S)N(CC)CC`, the AC50 is 67.8 µM (active).

`FC(F)(F)COC(OCC(F)(F)F)OCC(F)(F)F`: the outcome was inactive.

`Cc1cccc(O)c1C`: the compound was classed as inactive and the AC50 was 23.7 µM (active).

As to `COc1cc(C(C)C)c2c(c1)S(=O)(=O)N(COc1cc(=O)n3cccc(OCCN4CCCCC4)c3n1)C2=O`, the compound was called inactive.

As to `FC(F)C(F)(F)COCC1CO1` (stereo not given), the outcome was inactive.

For `OC(O)(C(F)C(O)(O)C(F)(F)F)C(F)(F)F`, the result was inactive.

For the compound `NCC(F)(F)C(F)(F)C(F)(F)C(F)(F)F`, the result was inactive.

For `COCc1nnc(-c2ccc[n+]([O-])c2)n1-c1c(Cl)c(Cl)cc2[nH]c(=O)c(=O)[nH]c12`, the call was inactive.

With `S=P(N1CC1)(N1CC1)N1CC1`, the result was inactive.

`CC(C)CC(C)O` (stereo not given): the outcome was inactive.

For the compound `O=S(=O)(O)CCC(F)(F)C(F)(F)C(F)(F)C(F)(F)C(F)(F)C(F)(F)F`, the compound was classed as inactive.

On to `Cc1ncc([C@@H](CCCCCCc2ccc3c(n2)NCCC3)CC(=O)O)cn1`, for which the compound was classed as inactive.

Turning to `CCCCCCCCCCCCCCCCOS(=O)(=O)O`, the outcome was inactive.

As to `Cc1nc(-c2ccccn2)ncc1C(=O)Nn1cc(C)c2cc(F)ccc21`, the outcome was inactive.

For `FC(F)=C(F)C(F)(F)C(F)(F)C(F)(F)C(F)(F)C(F)(F)C(F)(F)F`, the outcome was inactive.

With `O=C(O)c1cccc(C(=O)O)c1`, the compound was called inactive.

As for `CC(C)CCCCCCOC(=O)C1CCCCC1C(=O)OCCCCCCC(C)C` (stereo not given), the compound was classed as inactive.

As for `C[Si](C)(C)C(F)(F)C(F)(F)C(F)(F)F`, the call was inactive.

Consider `O=S(=O)(O)c1ccc(N=Nc2c(O)ccc3cc(S(=O)(=O)O)ccc23)cc1`, for which the compound was called inactive.

Regarding `OCc1c[nH]c2ccccc12`, the result was inactive.

With `CCCCCOC(C)=O`, the compound was classed as inactive.

In the case of `O=C(Cl)C(F)(F)C(F)(F)C(F)(F)C(=O)Cl`, the call was inactive.

For `CCCCCCCCCC`, the compound was classed as inactive.

Take `C=CCc1cc(S(=O)(=O)c2ccc(O)c(CC=C)c2)ccc1O`: the AC50 was 51.1 µM (active).

`Nc1ccn([C@@H]2O[C@H](CO)[C@@H](O)[C@@H]2O)c(=O)n1`: the compound was called inactive.

As to `FC(F)(F)C(F)(F)C(F)(F)C(F)(F)C(F)(F)C(F)(F)I`, the result was inactive.

`OCCC(F)(F)C(F)(F)C(F)(F)C(F)(F)F`: the call was inactive.

As for `CC(C)C(=O)Nc1ccc([N+](=O)[O-])c(C(F)(F)F)c1`, the compound was called inactive.
